Shown are actives, neighbours in structure and some others; about 7.3% of the full set was active somewhere.
Rab9 promoter act: Rab9 promoter activation | AID 485297 | Huh7 Rab9 promoter-luciferase reporter, luminescence, 24 h | Potency, µM (series often up to 9.22 µM), inactives show at the highest dose activation, negative = inhibition, usual class: activators | actives 2.8% (n = 320,000); also: % of control where 0% means no effect; nearly all actives have a fitted effect of over 60% in size
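Rab9 promoter-driven luciferase in stably transfected Huh7 cells; 1500 cells/well rested 2 h, exposed to compound in DMSO for 24 h at 37 °C, 5% CO2. Luminescence read 10 min after adding luciferase reagent at ambient temperature.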
SMN2 splice up: enhancers of SMN2 splice variant expression | HEK293 SMN2-luciferase splicing reporter, luminescence, 30-36 h | Potency, µM (top dose mostly 46.1 µM), without a hit: at the top dose activity change, positive = activation, usual class: activators | actives 2.8% (n = 210,000) | AID 1458; also: % of control where 0% means no effect; nearly all actives have a fitted effect of over 55% in size
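HEK293 cells carry an SMN2 […]–luciferase reporter in which exon 7 inclusion puts luciferase in frame. Cells were plated 10-12 h before compound addition, then incubated 30-36 h at 37C. ONE-Glo luminescence was read; sodium butyrate at 4.5 mM final served as control.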
FLuc modulator: inhibits or activates purified firefly luciferase, miR-21 counter-screen | purified FLuc, Km substrates, luminescence inhibition | actives 6.9% (n = 360,000) | Potency, µM (doses to about 57.5 µM), without a hit: at the top dose activity change, negative = inhibition, hits mostly inhibitors | AID 588342;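 also: plate controls were vehicle for no effect and reference inhibitor for full effect; nearly all actives have a fitted effect of over 55% in size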
Target sequence (P08659 whole entry, looked up): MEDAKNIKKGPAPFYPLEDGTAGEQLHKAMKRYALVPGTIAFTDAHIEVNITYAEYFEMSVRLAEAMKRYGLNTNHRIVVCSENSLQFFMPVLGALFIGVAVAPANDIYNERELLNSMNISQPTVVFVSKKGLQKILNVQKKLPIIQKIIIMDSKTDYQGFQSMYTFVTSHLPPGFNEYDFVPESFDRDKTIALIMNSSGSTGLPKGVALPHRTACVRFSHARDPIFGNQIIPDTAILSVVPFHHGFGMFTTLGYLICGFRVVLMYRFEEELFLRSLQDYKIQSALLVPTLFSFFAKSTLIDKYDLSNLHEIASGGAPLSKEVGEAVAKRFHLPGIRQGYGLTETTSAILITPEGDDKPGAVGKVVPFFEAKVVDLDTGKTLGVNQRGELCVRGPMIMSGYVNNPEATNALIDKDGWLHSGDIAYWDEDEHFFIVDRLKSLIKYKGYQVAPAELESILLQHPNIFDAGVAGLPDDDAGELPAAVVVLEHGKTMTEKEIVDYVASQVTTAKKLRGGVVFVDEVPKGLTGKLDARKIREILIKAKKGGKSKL
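Purified P. pyralis luciferase, 10 nM final, with Km-level 10 uM D-luciferin and 10 uM ATP in 50 mM Tris acetate pH 7.5, 10 mM Mg acetate, 0.01% Tween-20, 0.05% BSA; 6-point qHTS titration about 60 µM downward; luminescence read.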
p53 reactivator: restores transcriptional activity of mutant p53. H1299 p53-A138V BP100-luciferase reporter, luminescence, 24 h. Potency, µM (top dose mostly 92.2 µM), for the others: top-dose activity change, positive = activation, usual class: activators. actives 0.063% (n = 320,000); also: % of control where 0% means no effect; nearly all actives have a fitted effect of over 45% in size
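H1299 (p53-null), stable ts p53-A138V + BP100-Luc; 1000 cells/well, Opti-MEM/10% FBS; cpd 4 pt, 1:5; 24 h, 37 deg C, 5% CO2; detection reagent 10 min RT; luminescence.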
NPC1 prom act: activates the NPC1 promoter | Huh7 NPC1 promoter luciferase reporter, 24 h | AID 485313 | actives 2.4% (n = 320,000) | Potency, µM (doses to about 9.22 µM), for the others: at the top dose activation, usual class: activators; also: % of control where 0% means no effect; nearly all actives have a fitted effect of over 60% in size
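NPC1 promoter–luciferase Huh7 cells; 24 h compound; luminescence.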
ELG1 genotox: inducers of genotoxicity in HEK293T ELG1-luciferase cells; HEK293T ELG1-luciferase reporter, luminescence, 16 h; Potency, µM (titrated, usually from 46 µM), inactives show at the highest dose activity change, positive = activation, hits mostly activators; actives 1.3% (n = 330,000); also: % of control where 0% means no effect; nearly all actives have a fitted effect of over 60% in size
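Reporter readout depends on ELG1 protein level, which increases with genetic stress. After 16 hr compound exposure at 37 °C, luciferase activity was quantified using ONE-Glo.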
The depositor's hits bear a star; u = inconclusive; x = not tested or not shown. Calls follow the shape of the dose curve; as a rule, active = well fitted curve in the direction sought with a large enough effect; inconclusive = small, poorly fitted or top-dose-only effect, or another doubt; inactive = no such curve, though single readings can be large; an effect the other way counts as inactive or inconclusive. Potency is read from the fitted curve at half-maximal effect.

SMILES | Rab9 promoter act | SMN2 splice up | FLuc modulator | p53 reactivator | NPC1 prom act | ELG1 genotox
COc1cc(SC)ccc1C(=O)Nc1c(C)cccc1C | -2% | -17% | -8% | -2% | -6% | 1%
CCCc1cc(C(=O)N(C2CCCCC2)C2CCCCC2)no1 | -7% | -11% | 3% | 6% | -3% | -8%
O=C(N/N=C/c1ccccn1)c1cc(-c2ccc(Br)s2)[nH]n1 | 4% | x | -9% | -4% | 3% | -12%
CC1CCc2c(sc(NC(=O)c3nc4ncccn4n3)c2C#N)C1 (centres undefined) | 4.5µM* | x | 7.6µM* | 17% | 3.2µM* | u
CC(C)CN1C(=O)c2ccc(C(=O)Nc3ccc(OCC(=O)O)cc3)cc2C1=O | -4% | x | 6.7µM* | 18% | -3% | -1%
CC(C)Cc1ccc(/C=C/C(=O)NC2CC2)cc1 | 3.5µM* | u | 4.8µM* | u | u | 16µM*
Cc1ccc(C(=O)O/N=C(\N)Cc2ccc([N+](=O)[O-])cc2)c(Cl)c1 | -1% | x | 21µM* | -9% | -3% | 4%
O=C(N/N=C/c1cc(O)ccc1[N+](=O)[O-])c1ccc2c(c1)OCCO2 | 2µM* | x | 0.6µM* | 0% | u | u
O=C(NC(=S)NCC1CCCO1)c1ccc(Cl)cc1 (centres undefined) | 20% | u | u | u | 26% | u
CN1CCN(c2ccc(NC(=O)c3ccc([N+](=O)[O-])o3)cc2Cl)CC1 | u | x | 9.5µM* | -19% | u | u
Nc1nc2ccc(C(=O)N3CCCCC3)cc2s1 | 0% | x | -11% | 0% | 1% | 8%
Cc1ccc(NC(=O)CN2C(=O)CSc3ccc(S(=O)(=O)N(C)C)cc32)c(C)c1 | x | x | -8% | x | x | x
Cc1cc(=O)[nH]c(SCC(=O)Nc2ccc(S(=O)(=O)N3CCCCC3)cc2)n1 | 2% | x | u | 3% | 10% | 3%
CCOC(=O)c1c(-c2ccccc2)oc2ccc(N(C(C)=O)S(=O)(=O)c3ccc(CC)cc3)cc12 | x | -14% | 5% | x | x | x
Cn1cnc2cc(NCc3ccccc3Cl)ccc21 | u | x | u | 21% | u | u
O=C(Nc1ccccc1)Nc1cccc(-c2cn3cccnc3n2)c1 | u | -1% | 9.5µM* | 0% | 10% | -8%
COc1cccc2sc(N(C)c3ccccc3)nc12 | 0.5µM* | 8.9µM* | 0.85µM* | u | 1.3µM* | 1.6µM*
Cc1ccc2nc(NC(=O)c3ccc(NS(=O)(=O)c4cccs4)cc3)sc2c1 | 16% | -8% | 12µM* | u | 15% | 9%
Cn1c2ccccc2c2cc(/C=N/NC(=O)c3ccccc3F)ccc21 | 13% | x | 7.6µM* | 1% | -10% | -11%
O=C(Nc1ccc(Cl)cc1F)c1ccccc1Br | 2.2µM* | 11µM* | 11µM* | 82% | 1.8µM* | u
CCc1sc(C(=O)Nc2nc(C)cs2)cc1C | u | x | 1.9µM* | u | 1.3µM* | u
COc1ccc(-n2nnnc2C2CCN(S(=O)(=O)c3ccc(NC(C)=O)cc3)CC2)cc1 | x | -20% | 1% | x | x | x
Cc1cc2c(C)nc(-c3ccccc3)nc2o1 | u | 28µM* | 19µM* | 23% | u | 16µM*
O=[N+]([O-])c1ccc(-c2ncc(-c3ccc(Br)cc3)o2)cc1 | u | x | u | 0% | u | 13%
CC(=O)N1C2(C=CC1(C)C(=O)NCCN1CCOCC1)CCCCC2 (centres undefined) | x | -7% | x | x | x | x
SMILES | Rab9 promoter act | SMN2 splice up | FLuc modulator | p53 reactivator | NPC1 prom act | ELG1 genotox
CN(C)C(=O)CSc1ncccc1-c1nc2ccccc2[nH]1 | 9% | x | u | 26% | 9% | 0%
CC(=O)n1cc(/C=N/NC(=O)c2ccccc2O)c2ccccc21 | u | x | 9.5µM* | 20% | 28% | 11%
COc1ccc(C(=O)N[C@H](C(=O)Nc2nc3ccccc3[nH]2)C(C)C)cc1 | -5% | 10µM* | 6.7µM* | u | 15% | 12µM*
N#CCCn1c(=O)c(-c2cccs2)nc2cnc(N3CCNCC3)nc21 | x | -27% | x | x | x | x
O=C(OCc1csc(-c2ccccc2)n1)C1=NN(c2ccccc2)C(=O)CC1 | 14% | x | u | u | 12% | 9%
Cc1cc(C)cc(NC(=O)c2cc(S(=O)(=O)N3CCOCC3)cn2C)c1 | x | x | -2% | x | x | x
